In the library only some 7.9% were active in any assay of this set; here they are far more common.
MARV entry inh: inhibitors of Marburg virus binding or cell entry | Marburg virus pseudotyped entry inhibition, cell reporter | Potency, µM (titrated, usually from 37.8 µM), actives largely listed as inhibitors | 300,000 tested, 1.8% active; calls by dose curve; tested in HEK293 cells
Lassa entry inh: inhibitors of Lassa virus binding or cell entry | Lassa virus pseudotype entry inhibition, cell reporter | Potency, µM (doses to about 37.9 µM), actives largely listed as inhibitors | 300,000 tested, 1.2% active | AID 540256; calls by dose curve; tested in HEK293 cells; note: nearly all actives have a fitted effect of over 50% in size
FMDV inh: blocks foot and mouth disease virus; FMDV antiviral cell-based qHTS; 410,000 tested, 1.2% active; Potency, µM (highest dose often 57.9 µM), most hits filed as inhibitors; calls by dose curve; tested in HEK293T cells; note: read-out not given here; nearly all actives have a fitted effect of over 45% in size
HCV inhibitor: inhibitors of hepatitis C virus infection; Potency, µM (doses to about 41.8 µM), usual class: inhibitors; Huh7.5.1 HCVcc-Cre infection, luciferase reporter, 44 h; 340,000 tested, 3.4% active; active = well fitted inhibition curve with a large enough effect; inconclusive = small, poorly fitted or top-dose-only effect, or another doubt; inactive = no such curve, though single readings can be large or run the other way
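Cells seeded at 1,000/well and cultured 4 h, then compounds added followed by HCVcc-Cre virus (~0.5 moi). After 44 h further culture, luciferase substrate was added, plates held 15 min at room temperature, and luminescence read for 15 sec.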
HCMV antiviral: inhibitors of human cytomegalovirus; AID 1259415; activity change, negative = inhibition, % at 57.5 µM; HFF cells, HCMV-luciferase reporter, 72 h; hits give low values; 410,000 tested, 4.5% active; in the data active = activity change below about -60%; inconclusive = no clear call, values can overlap the other calls; inactive = above about -39%
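Luciferase read-out from HCMV-luciferase-infected HFFs (MOI 1 PFU/cell) 72 h post infection at 37C; compounds added after 16 h cell attachment; activity normalized between buffer-only basal and Salinomycin (10uM) inhibitor controls.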
Hits are given with their value; i = inactive; ? = inconclusive; nt = no result shown.

SMILES	MARV entry inh	Lassa entry inh	FMDV inh	HCV inhibitor	HCMV antiviral
Oc1c(C(Nc2ccccn2)c2ccccc2F)ccc2cccnc12 (stereo unspecified)	nt	?	i	nt	-95
N[C@@H](Cc1ccccc1)c1nnc(SCc2ccccc2Cl)o1	i	i	i	i	-69.9
Cc1cc(NC(=O)c2cccc(Oc3ccccc3)c2)n[nH]1	nt	nt	i	i	-71
CCOC(=O)[C@@H](CC(=O)O)N1CCCCC1	i	nt	nt	nt	nt
Cc1ccc(NC(=O)c2sc3nc(C)nc(N4CCN(c5ccccn5)CC4)c3c2C)c(C)c1	11µM	i	i	i	?
Cc1ccc(-c2cc(C(=O)N/N=C/c3c(C)nn(C)c3C)c3ccccc3n2)cc1C	?	?	i	35.5µM	i
O=C(Cn1c(=O)nc(-c2ccccc2)c2ccccc21)Nc1cccc(C(F)(F)F)c1	nt	i	i	nt	i
CC1CCCN(C(=O)COC(=O)Cn2cnc3ccccc32)C1 (stereo unspecified)	i	i	i	i	i
CCN(CC)CCCNC(=S)N(Cc1cccs1)Cc1cc2cc3c(cc2[nH]c1=O)OCCO3	?	i	i	i	-104
COc1ccc(C2CC(=O)CCN2S(=O)(=O)c2ccc(C)cc2)cc1 (stereo unspecified)	nt	nt	i	i	i
COc1ccc(NC(=O)CSc2ncccc2C(=O)OC(C)C)cc1OC	?	?	?	7.9µM	-87
O=C(NCC(c1cccnc1)N1CCN(c2ccc(F)cc2)CC1)c1cccc(Cl)c1 (stereo unspecified)	?	i	25.1µM	14.1µM	i
Cc1ccc(/C=C/c2nc3ccccc3s2)s1	?	6.31µM	?	i	?
COC(=O)c1ccc(NC(=O)CN2C(=O)c3ccccc3S2(=O)=O)cc1	i	i	i	i	i
Cc1ccc(NC(=O)c2cccc3c(=O)c4c([nH]c23)CCCC4)c(C)c1	?	i	i	nt	i
Cc1cccc(Cn2c(=O)n(Cc3ccccc3)c(=O)c3sc4ccccc4c32)c1	i	i	i	nt	i
COc1cc(CN2CC(=O)N(c3ccccc3Cl)C2=S)cc(OC)c1OC	?	?	32µM	?	i
Cc1ccc(NS(=O)(=O)c2ccccc2F)cc1S(=O)(=O)N1CCCCCC1	i	i	i	i	i
COc1ccc(CNC(=O)c2cn(Cc3ccc(OC(C)=O)cc3)c(=O)s2)cc1	nt	nt	i	nt	i
COCc1cc(=O)[nH]c(Nc2nc3ccc(C)cc3o2)n1	?	?	?	?	-102.2
Cc1ccc(CNC(=O)c2cc(Sc3ccc(F)cc3F)nc3ccccc23)cc1	nt	?	i	nt	-66
COc1ccc(NC(=O)CSc2nc(-c3ccc(F)cc3)c3cccc(C)c3n2)cc1	i	i	i	nt	i
C=CC[C@H](CC(=O)N(CCO)Cc1ccccc1)C(=O)NC[C@H](OC(=O)[C@@H](CC=C)CC(=O)OC(C)(C)C)c1ccccc1	nt	nt	i	?	i
CCOC(=O)Cc1csc(NC(=O)Nc2cccc(Cl)c2)n1	i	?	?	?	-60
Cc1cc(C)c(S(=O)(=O)N2CCN(C(=O)CC(C)n3nc(C)nc3C)CC2)c(C)c1 (stereo unspecified)	nt	nt	i	nt	-73.7
SMILES	MARV entry inh	Lassa entry inh	FMDV inh	HCV inhibitor	HCMV antiviral
O=C(N[C@H]1CC[C@@]23CCCN2C(=O)CCC[C@H]3[C@H]1Cc1ccccc1)C(c1ccccc1)c1ccccc1	nt	nt	nt	nt	i
CC(C)c1ccc(NC(=O)CSc2n[nH]c(=O)n2C2CC2)cc1	i	i	?	i	i
COCCCN1C(=O)c2ccc(C(=O)Nc3ccc(C)cc3C)cc2C1=O	nt	nt	i	i	-92
COc1ccccc1CCn1c(=O)c(-c2ccccc2)nc2cncnc21	nt	nt	i	nt	nt
Cc1ccc(CN2C(=O)C(F)(F)Oc3ccccc32)cc1	nt	nt	i	nt	i
CCOC(=O)CCS(=O)(=O)c1nc(-c2ccccc2)cc(C(F)(F)F)n1	6.31µM	12.6µM	20µM	10µM	nt
CC(=O)c1sc(NC(=O)CCS(=O)(=O)c2ccc(Cl)cc2)nc1C	?	?	i	1.1µM	i
O=C(CCCCCN1C(=O)CCC1=O)Nc1ncn[nH]1	i	i	i	i	-103.2
COc1ccc(OC)c(C=NNC(=O)c2ccc(NS(=O)(=O)c3cccs3)cc2)c1	?	i	i	?	i
CCN(CC)S(=O)(=O)c1ccc2c(c1)N(CC(=O)NCc1ccccc1)C(=O)C1CCCCN21 (stereo unspecified)	nt	?	i	nt	i
CCC[C@@H](O)c1cc2cc(OC)c(OC)cc2c(=O)o1	nt	nt	i	i	i
COC(=O)C[C@H]1C=C[C@H](NC(=O)C2CCOCC2)[C@@H](CO)O1	nt	nt	i	nt	i
COCCN1Cc2cccc(C(=O)Nc3ccc(-c4nc5ccccc5[nH]4)cc3)c2C1=O	?	i	i	i	i
Cc1ccc(CN2C3=NCCCN3c3ccccc32)cc1	?	i	i	?	i
CCOC(=O)[C@@]1([C@@H](NC(=O)OC)c2ccccc2)CCCC1=O	i	nt	nt	nt	nt
Cc1ccc(C(=O)Nc2ccc(CC(=O)O)cc2)o1	i	i	i	i	i
COc1ccc2oc(=O)cc(CN3CCN(Cc4ccc(OC)c(OC)c4OC)CC3)c2c1	nt	nt	i	3.5µM	i
Cc1cc(-c2nc3cc(F)ccc3s2)ccc1N	7.1µM	2.2µM	i	?	i
O=C(Nc1nc2ccc(Cl)cc2s1)c1ccco1	?	11.2µM	i	i	i
Cc1csc(SCC(=O)Nc2cccc(C)c2C)n1	i	i	i	i	-64
Cc1ccc(OCC(=O)NC2CCCC(C)C2C)c([N+](=O)[O-])n1 (stereo unspecified)	nt	nt	i	i	i
Cc1oc(-c2cccc(NC(=O)c3ccccn3)c2)nc1CNC(=O)C#Cc1ccccc1	nt	nt	i	nt	nt
COc1ccc(CC(N)c2csc(NC(=O)c3ccccc3)n2)cc1 (stereo unspecified)	nt	nt	i	nt	i
NC(=S)N/N=C/c1ccc(/C=N/NC(N)=S)cc1	nt	nt	i	i	i
CCOC(=O)[C@]12Cc3c(cc(OC)c(OC)c3OC)[C@H]1N(Cc1ccccc1)C(=O)c1cc(OC)ccc12	nt	nt	17.8µM	nt	-107.2
SMILES	MARV entry inh	Lassa entry inh	FMDV inh	HCV inhibitor	HCMV antiviral
COc1ccc(NC(=O)C(Cc2ccccc2)NS(=O)(=O)c2ccc3c(c2)CCC(=O)N3)c(OC)c1 (stereo unspecified)	i	?	i	nt	-101.8
CC(=O)NCCOC(=O)Nc1sc(=S)n(C)c1C	i	i	i	i	i
COc1cccc(NC(=O)C2(C)CCN2Cc2ccccc2OC(F)F)c1 (stereo unspecified)	nt	nt	i	nt	?
O=C(COc1ccc2ccccc2c1Br)Nc1cccnc1	nt	nt	i	?	i
CC(C)NC(=O)N1CCC2(CC1)CCN(S(=O)(=O)c1ccccc1)CC2	nt	nt	i	nt	nt
CN(C(=O)COC(=O)Cn1cnc2ccccc21)C1CCCCC1	i	i	i	i	-94.2
O=C1CCC[C@H]2[C@@H](Cc3ccccc3)[C@@H](NS(=O)(=O)c3ccc4ccccc4c3)CC[C@]23CCCN13	nt	nt	nt	nt	i
CCC(CO)Nc1ccn2nc(-c3cccc(Cl)c3)cc2n1 (stereo unspecified)	nt	nt	i	nt	i
CCCOc1ccc(C(=O)N2CC3(CC(c4cccc(NC(=O)[C@@H]5CCC(=O)N5)c4)=NO3)C[C@H]2C(=O)NC2(C(N)=O)CC2)cc1 (stereo partly specified)	i	nt	i	i	-64.4
COc1ccc(NC(=O)NC[C@@H]2CC[C@@H](Cc3ccc(-c4ccccc4)cc3)O2)cc1	nt	nt	i	4.5µM	i
C=CC[C@@H](CC(=O)N(CCO)Cc1ccccc1)C(=O)N[C@@H](C)COC(=O)[C@@H](CC=C)Cc1ccc(F)cc1	nt	nt	?	?	i
COc1ccc(N2CCN(C(=O)NCc3ccc(OC)c(Cl)c3)CC2)cc1	?	i	i	i	?
CCn1c2ccccc2c2cc(NC(C)=O)ccc21	i	i	i	?	i
COc1ccc(OCCOC(=O)c2ccc(F)c(S(=O)(=O)N3CCOCC3)c2)cc1	nt	nt	?	?	i
